Results taken from PubChem BioAssay (NCATS).
Inconclusive results are not listed. Calls of active or inactive are those of the source. The call rests on the fitted dose curve; in most records, active means well fitted curve in the direction sought with a large enough effect; inconclusive means small, poorly fitted or top-dose-only effect, or another doubt; inactive means no such curve, though single readings can be large; an effect the other way counts as inactive or inconclusive.

How the values were obtained:
[1] = qHTS of pediatric cancer cell lines to identify multiple opportunities for drug repurposing: Primary screen for OHS-50 cells (AID 1347103); settings: OHS-50 osteosarcoma viability, CellTiter-Glo luminescence, 48 h; series mostly up to 57.3 µM; further: nearly all actives have a fitted effect of over 40% in size
In short: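 Cells (500-1,000/well) rested 5 h, then received compounds for 48 h; metabolically active cells were measured by CellTiter-Glo luminescence. Final concentrations spanned up to 46 µM (MIPE, 11-point) or 0.59 nM-46 µM (NPC, 8-point) in primary screens, 11-point in follow-ups.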

[2] = qHTS of pediatric cancer cell lines to identify multiple opportunities for drug repurposing: Primary screen for MG 63 (6-TG R) cells (AID 1347105); settings: MG 63 (6-TG R) viability, CellTiter-Glo, 48 h; series mostly up to 46 µM; further: nearly all actives have a fitted effect of over 50% in size
In short: (§1)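 Plated cells (500-1,000 per well, growth media) were allowed to settle for 5 hours, treated with compound dilutions for 48 hours, then lysed with CellTiter-Glo for 15 min at room temperature before luminescence reading.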

[3] = qHTS of pediatric cancer cell lines to identify multiple opportunities for drug repurposing: Primary screen for control Hh wild type fibroblast cells (AID 1347106); settings: Hh wild-type fibroblast viability, CellTiter-Glo luminescence, 48 h; series mostly up to 46 µM;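 further: a drop in luminescence marks cytotoxicity and a rise apparent proliferation; nearly all actives have a fitted effect of over 55% in size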
In short: (§2)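 Viability after 48 h compound treatment at 37C, 500-1,000 cells/well, read as ATP luminescence with CellTiter-Glo. Primary screens used 11-point (MIPE, 0.78 nM-46 µM) or 8-point (NPC, 0.59 nM-46 µM) final concentrations; follow-up screens used 11-point dilutions.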

[4] = qHTS of pediatric cancer cell lines to identify multiple opportunities for drug repurposing: Primary screen for Rh30 cells (AID 1347107); settings: Rh30 rhabdomyosarcoma viability, CellTiter-Glo luminescence, 48 h; series mostly up to 46 µM; further: nearly all actives have a fitted effect of over 75% in size
In short: as §2

[5] = qHTS of pediatric cancer cell lines to identify multiple opportunities for drug repurposing: Primary screen for Rh41 cells (AID 1347108); settings: Rh41 rhabdomyosarcoma viability, CellTiter-Glo luminescence, 48 h; series mostly up to 46 µM;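 further: luminescence drop marks cytotoxic hits; nearly all actives have a fitted effect of over 70% in size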
In short: as §1

[6] = qHTS of pediatric cancer cell lines to identify multiple opportunities for drug repurposing: Primary screen for RD cells (AID 1347104); settings: RD rhabdomyosarcoma viability, CellTiter-Glo luminescence, 48 h; series mostly up to 46 µM; further: nearly all actives have a fitted effect of over 55% in size
In short: as §1

Measured: outcome

CCOC(=O)OC(C)OC(=O)[C@@H]1N2C(=O)[C@@H](NC(=O)[C@H](N)c3ccccc3)[C@H]2SC1(C)C (stereo partly specified)
not listed: [6]
inactive: all other assays above

CC(=O)N(CC(O)CO)c1c(I)c(C(=O)NCC(O)CO)c(I)c(C(=O)NCC(O)CO)c1I (stereo unspecified)
not listed: [5]
inactive: all other assays above

Cn1c(=O)c2c(ncn2CCO)n(C)c1=O
not listed: [6]
inactive: all other assays above

Cc1[nH]c(C)c(Cl)c(=O)c1Cl
inactive: all assays above

Cc1cccc(C(=O)O)c1O
inactive: all assays above

O=C(c1ccccc1)C(O)c1ccccc1 (stereo unspecified)
inactive: all assays above

CCN1CC(CCN2CCOCC2)C(c2ccccc2)(c2ccccc2)C1=O (stereo unspecified)
inactive: all assays above

CC(O)CCCCn1c(=O)c2c(ncn2C)n(C)c1=O (stereo unspecified)
inactive: all assays above

CCCCCCCCCCCCCCCCC(C(=O)O)C(O)(CC(=O)O)C(=O)O (stereo unspecified)
not listed: [1]
inactive: all other assays above

CCN[C@H]1CN(CCCOC)S(=O)(=O)c2sc(S(N)(=O)=O)cc21
inactive: all assays above
